The target of test [1] is Rap guanine nucleotide exchange factor 3 (Homo sapiens) (UniProt O95398). Put plainly: Confirmatory qHTS for antagonist of cAMP-regulated guanine nucleotide exchange factor 3 (EPAC1) (AID 1645880). Note: nearly all actives have a fitted effect of over 55% in size. Note: potency is the fitted concentration of half-maximal effect. The gist of the method:
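Released BODIPY-GDP fluoresces less than Rap1-bound BODIPY-GDP; the signal is followed at 480/540 nm at 5-min intervals over 30 min, after 5 min at room temperature. Reactions contain 100 nM EPAC1, 250 nM RAP1B-BODIPY-GDP and 50 uM GDP; results are normalized to ATA and DMSO.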
(In general: qHTS replaces the single test concentration by a dilution series.)

Test [2] shares this target. Put plainly: Confirmatory qHTS for agonist of cAMP-regulated guanine nucleotide exchange factor 3 (EPAC1) (AID 1645881).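 Note: EPAC1 catalysed release of BODIPY-GDP from Rap1B seen as fluorescence loss; 100% = effect of cAMP agonist control; nearly all actives have a fitted effect of over 75% in size.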
The target in test [3] is Rap guanine nucleotide exchange factor 4 (Homo sapiens) (UniProt Q8WZA2). Put plainly: Confirmatory qHTS for agonist of cAMP-regulated guanine nucleotide exchange factor 4 (EPAC2) (AID 1645884).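 Note: nucleotide exchange releases bodipy-GDP from Rap1 and this lowers its fluorescence; % is set by controls: 0 for no effect and ±100 for the full control effect; nearly all actives have a fitted effect of over 65% in size.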
For test [4] the target is unchanged. Put plainly: Confirmatory qHTS for antagonist of cAMP-regulated guanine nucleotide exchange factor 4 (EPAC2) (AID 1645885). For activity change, negative = inhibition: % is set by controls: 0 for no effect and ±100 for the full control effect. Note: nearly all actives have a fitted effect of over 25% in size. Note: potency is the fitted concentration of half-maximal effect.
The target in test [5] is Rap guanine nucleotide exchange factor 3 (Homo sapiens) (UniProt O95398). Put plainly: Counterscreen qHTS for antagonist of cAMP-regulated guanine nucleotide exchange factor 3 (EPAC1) (AID 1645888). Note: % of control where 0% means no effect. The gist of the method: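 Rap1B–BODIPY-GDP (250 nM) with 50 uM GDP; compounds pin-transferred to 9.74 nM–152 uM final (activator) or from 7.32 nM upwards (inhibitor). Fluorescence Ex/Em 480/540 nm read at 5 and 30 min, then after adding cAMP or buffer, at room temperature.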

Records with an inconclusive call do not appear. Unmarked numbers belong to inactive results. Active and inactive are the calls of the source. Calls come from the whole dose curve; as a rule, active = well fitted curve in the direction sought with a large enough effect; inconclusive = small, poorly fitted or top-dose-only effect, or another doubt; inactive = no such curve, though single readings can be large; an effect the other way counts as inactive or inconclusive.

Chain of Rap guanine nucleotide exchange factor 4 (Homo sapiens) (Q8WZA2 whole entry, looked up): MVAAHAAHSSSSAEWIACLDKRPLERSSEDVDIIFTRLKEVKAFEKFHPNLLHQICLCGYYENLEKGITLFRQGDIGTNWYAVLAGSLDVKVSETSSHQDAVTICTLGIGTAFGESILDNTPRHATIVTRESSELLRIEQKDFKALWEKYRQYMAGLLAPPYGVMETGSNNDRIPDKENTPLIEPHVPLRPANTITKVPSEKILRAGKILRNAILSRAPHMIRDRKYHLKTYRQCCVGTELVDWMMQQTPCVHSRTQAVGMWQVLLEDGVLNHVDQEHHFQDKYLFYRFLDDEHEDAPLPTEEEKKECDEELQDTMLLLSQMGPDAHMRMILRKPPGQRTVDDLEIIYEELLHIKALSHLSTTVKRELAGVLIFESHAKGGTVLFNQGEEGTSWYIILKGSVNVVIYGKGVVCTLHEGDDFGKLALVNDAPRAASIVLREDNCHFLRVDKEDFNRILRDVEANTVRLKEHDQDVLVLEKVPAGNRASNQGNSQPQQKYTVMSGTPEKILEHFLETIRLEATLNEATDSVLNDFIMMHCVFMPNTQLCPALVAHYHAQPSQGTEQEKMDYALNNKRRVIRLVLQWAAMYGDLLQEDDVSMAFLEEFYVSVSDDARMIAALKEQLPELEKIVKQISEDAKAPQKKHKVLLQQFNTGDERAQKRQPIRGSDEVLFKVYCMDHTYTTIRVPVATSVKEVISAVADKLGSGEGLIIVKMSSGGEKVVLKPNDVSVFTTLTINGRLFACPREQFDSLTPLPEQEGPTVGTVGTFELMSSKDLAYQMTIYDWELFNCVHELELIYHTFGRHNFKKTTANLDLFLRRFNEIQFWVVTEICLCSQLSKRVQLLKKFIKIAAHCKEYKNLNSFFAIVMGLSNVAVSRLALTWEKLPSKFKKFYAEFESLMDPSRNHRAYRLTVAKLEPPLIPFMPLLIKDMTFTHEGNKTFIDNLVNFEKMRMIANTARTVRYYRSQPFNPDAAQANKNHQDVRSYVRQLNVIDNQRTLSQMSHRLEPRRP
Chain of Rap guanine nucleotide exchange factor 3 (Homo sapiens) (O95398 whole entry, looked up): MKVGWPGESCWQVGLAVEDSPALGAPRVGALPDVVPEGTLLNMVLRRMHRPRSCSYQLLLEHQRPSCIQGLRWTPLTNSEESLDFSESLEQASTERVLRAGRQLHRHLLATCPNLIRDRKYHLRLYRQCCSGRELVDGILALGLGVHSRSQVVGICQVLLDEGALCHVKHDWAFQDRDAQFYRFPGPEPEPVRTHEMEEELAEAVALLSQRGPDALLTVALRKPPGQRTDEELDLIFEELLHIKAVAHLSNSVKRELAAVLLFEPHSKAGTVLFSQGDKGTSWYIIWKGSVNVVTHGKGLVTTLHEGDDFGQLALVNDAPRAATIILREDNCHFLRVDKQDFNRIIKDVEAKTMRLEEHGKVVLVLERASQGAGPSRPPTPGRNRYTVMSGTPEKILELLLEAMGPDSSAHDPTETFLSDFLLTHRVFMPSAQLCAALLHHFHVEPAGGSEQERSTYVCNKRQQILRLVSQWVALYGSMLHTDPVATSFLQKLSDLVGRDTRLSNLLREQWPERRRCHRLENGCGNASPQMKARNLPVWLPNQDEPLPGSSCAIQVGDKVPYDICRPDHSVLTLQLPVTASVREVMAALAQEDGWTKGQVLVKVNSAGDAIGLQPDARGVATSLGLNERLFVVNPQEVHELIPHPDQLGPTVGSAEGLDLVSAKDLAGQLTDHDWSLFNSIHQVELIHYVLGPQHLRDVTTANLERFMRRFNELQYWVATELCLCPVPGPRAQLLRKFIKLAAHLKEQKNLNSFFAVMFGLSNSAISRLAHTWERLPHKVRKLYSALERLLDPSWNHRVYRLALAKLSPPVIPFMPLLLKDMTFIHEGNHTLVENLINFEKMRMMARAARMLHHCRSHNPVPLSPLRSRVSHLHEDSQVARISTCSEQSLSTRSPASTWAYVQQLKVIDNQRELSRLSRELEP

Regarding `CC(=O)C(Sc1nnnn1-c1ccc(O)cc1)c1ccccc1` (stereo not given), the Potency entry in test [1], in test [2], in test [3], in test [4] and in test [5] was “inactive” throughout.

For `CCOC(=O)C(C)n1cnc2c(nnn2-c2cccc(Cl)c2)c1=O` (stereo not given), the Potency result in test [1], in test [2] and in test [4] was “inactive” each time. The activation in test [3] was 0% [at 17.1 µM, percent relative to cAMP agonist control]. Besides, the activity change, negative = inhibition in test [5] is -28.5% [at 30.8 µM].

As for `CCN(CC)CCn1c2c(c(SCC(=O)Nc3nc4ccccc4s3)nc1=O)CCCC2`, the Potency result in test [1], in test [2], in test [3], in test [4] and in test [5] was “inactive” each time.

Take `CC(C)OC1(c2ccccc2)OC(=O)c2ccccc21` (stereo not given): the Potency result in test [1], in test [2], in test [3], in test [4] and in test [5] was “inactive” throughout.

As for `Nn1cnnc1N/N=C/c1ccc(Cl)c([N+](=O)[O-])c1`, the Potency entry in test [1], in test [2], in test [3], in test [4] and in test [5] was “inactive” each time.

Regarding `COc1ccc(-c2oc3c4c2C(=O)OCCOC4CCC3)cc1` (stereo not given), the Potency result in test [1], in test [2], in test [3], in test [4] and in test [5] was “inactive” each time.

With `CCOc1c(Cl)cc(Cl)cc1CNCCSc1nnnn1C`, the Potency entry in test [1], in test [2], in test [3], in test [4] and in test [5] was “inactive” in each case.

Consider `Oc1ccc(-c2csc(Nc3cccnc3)n2)cc1`, for which the Potency entry in test [1], in test [2] and in test [4] was “inactive” in each case. In test [3], the activation is 0.321% [at 17.1 µM, percent relative to cAMP agonist control]. The activity change, negative = inhibition in test [5] was -8.51% [at 30.8 µM].

Consider `COc1cccc(CN2C(=O)C3(SCC(=O)N3c3ccc(F)cc3)c3ccccc32)c1` (stereo not given), for which the Potency result in test [1], in test [2], in test [3], in test [4] and in test [5] was “inactive” throughout.

With `Cc1nn(-c2ccccc2)c(N2CCCC2)c1/C=C1\N=C(c2ccc(OC(C)C)cc2)OC1=O`, the Potency result in test [1], in test [2], in test [3], in test [4] and in test [5] was “inactive” in each case.

For `CC1(C(=O)NS(=O)(=O)c2ccc(Cl)s2)CCN1C(=O)C1(c2ccc(Cl)cc2)CC1` (stereo not given), the Potency in test [1] was 14.1 µM (active). The Potency entry in test [2] and in test [4] was “inactive” in each case. For the same compound, in test [3], the activation is 0% [at 17.1 µM, percent relative to cAMP agonist control]. Moreover, the activity change, negative = inhibition in test [5] is -17.9% [at 30.8 µM].

As for `CC(C)O/C(=N\S(=O)(=O)c1ccc(Cl)cc1)c1ccccc1`, the Potency result in test [1], in test [2], in test [3] and in test [5] was “inactive” in each case. The Potency in test [4] was 16.9 µM (active).

In the case of `CCOc1ccc(Oc2ccccc2NC(=O)CN2C(=O)NC3(CCCC3)C2=O)cc1`, the Potency entry in test [1], in test [2] and in test [4] was “inactive” each time. In test [3], the activation is -25.9% [at 17.1 µM, percent relative to cAMP agonist control]. The activity change, negative = inhibition in test [5] is -5.88% [at 30.8 µM].

For `Cc1ccc(NC(=O)c2c(NC(=O)C(F)(F)F)sc3c2CCCCC3)cc1`, the Potency in test [1] was 84.9 µM (active). Also, the Potency result in test [2], in test [3], in test [4] and in test [5] was “inactive” in each case.

In the case of `Cc1cccc(-n2c(O)c(C=Nc3ccccc3O)c3ccccc3c2=O)n1`, the Potency result in test [1], in test [2], in test [3], in test [4] and in test [5] was “inactive” each time.

For the compound `Clc1ccc(NCc2nc3ccccc3n2CCOc2ccccc2)cc1`, the Potency result in test [1], in test [2], in test [3] and in test [5] was “inactive” in each case. The outcome in test [4] is “inactive [at 12.7 µM]”.

Regarding `Cc1cscc1-c1ccc(C(=O)Nc2c(C)cccc2C)o1`, the Potency entry in test [1], in test [2] and in test [4] was “inactive” throughout. In addition, in test [3], the activation is 7.37% [at 17.1 µM, percent relative to cAMP agonist control]. In addition, the activity change, negative = inhibition in test [5] is -5.01% [at 30.8 µM].

For the compound `COCCn1cnnc1SCC(=O)Nc1sc2c(c1C#N)CCC2`, the Potency entry in test [1], in test [2] and in test [4] was “inactive” each time. For the same compound, in test [3], the activation was 9.93% [at 17.1 µM, percent relative to cAMP agonist control]. In addition, in test [5], the activity change, negative = inhibition was 9.73% [at 30.8 µM].

Regarding `CCc1cccc2sc(N3CCN(C(=O)C4CC4)CC3)nc12`, the Potency result in test [1], in test [2], in test [3] and in test [5] was “inactive” in each case. Moreover, the outcome in test [4] was “inactive [at 12.7 µM]”.

Consider `COc1ccc(S(=O)(=O)Nc2cccc(F)c2)cc1C`, for which the Potency entry in test [1], in test [2] and in test [4] was “inactive” throughout. Moreover, the activation in test [3] was 1.76% [at 17.1 µM, percent relative to cAMP agonist control]. Also, the activity change, negative = inhibition in test [5] is -14.5% [at 30.8 µM].

As for `N#C/C(=C\c1ccc(O)c([N+](=O)[O-])c1)c1nc2ccccc2s1`, the Potency in test [1] was 33.8 µM (active). The Potency result in test [2], in test [3], in test [4] and in test [5] was “inactive” throughout.

For the compound `O=C1NC(=O)C2(CCC(C(=O)O)C2)N1` (stereo not given), the Potency entry in test [1], in test [2] and in test [4] was “inactive” throughout. Moreover, the activation in test [3] was 11.7% [at 17.1 µM, percent relative to cAMP agonist control]. The activity change, negative = inhibition in test [5] is 14.4% [at 30.8 µM].

Take `COc1cccc(NC(=O)CSc2nnc3[nH]c(=O)cc(-c4ccccc4)n23)c1`: the Potency entry in test [1], in test [2], in test [3], in test [4] and in test [5] was “inactive” in each case.

(Values after PubChem BioAssay (NCATS).)
